For some assays here: Measured potencies and affinities stand elsewhere.
Columns and labels:
Parameters in all cases: scale not given: direction of the effect not stated beside the values
[1] = target: Protein translocase subunit SecA (Escherichia coli (strain K12)) (UniProt P10408); assay: Assay to Identify E. coli SecA ATPase Inhibitors; type: functional; settings: 30 µM
[2] = target: T1, Ubiquitin-activating enzyme e1, putative (Leishmania donovani (strain BPK282A1)) (UniProt E9BSI1); assay: Leishmania donovani Ubiquitin Activating Enzyme (LdE1); type: functional; settings: 30 µM
T1 sequence (whole entry): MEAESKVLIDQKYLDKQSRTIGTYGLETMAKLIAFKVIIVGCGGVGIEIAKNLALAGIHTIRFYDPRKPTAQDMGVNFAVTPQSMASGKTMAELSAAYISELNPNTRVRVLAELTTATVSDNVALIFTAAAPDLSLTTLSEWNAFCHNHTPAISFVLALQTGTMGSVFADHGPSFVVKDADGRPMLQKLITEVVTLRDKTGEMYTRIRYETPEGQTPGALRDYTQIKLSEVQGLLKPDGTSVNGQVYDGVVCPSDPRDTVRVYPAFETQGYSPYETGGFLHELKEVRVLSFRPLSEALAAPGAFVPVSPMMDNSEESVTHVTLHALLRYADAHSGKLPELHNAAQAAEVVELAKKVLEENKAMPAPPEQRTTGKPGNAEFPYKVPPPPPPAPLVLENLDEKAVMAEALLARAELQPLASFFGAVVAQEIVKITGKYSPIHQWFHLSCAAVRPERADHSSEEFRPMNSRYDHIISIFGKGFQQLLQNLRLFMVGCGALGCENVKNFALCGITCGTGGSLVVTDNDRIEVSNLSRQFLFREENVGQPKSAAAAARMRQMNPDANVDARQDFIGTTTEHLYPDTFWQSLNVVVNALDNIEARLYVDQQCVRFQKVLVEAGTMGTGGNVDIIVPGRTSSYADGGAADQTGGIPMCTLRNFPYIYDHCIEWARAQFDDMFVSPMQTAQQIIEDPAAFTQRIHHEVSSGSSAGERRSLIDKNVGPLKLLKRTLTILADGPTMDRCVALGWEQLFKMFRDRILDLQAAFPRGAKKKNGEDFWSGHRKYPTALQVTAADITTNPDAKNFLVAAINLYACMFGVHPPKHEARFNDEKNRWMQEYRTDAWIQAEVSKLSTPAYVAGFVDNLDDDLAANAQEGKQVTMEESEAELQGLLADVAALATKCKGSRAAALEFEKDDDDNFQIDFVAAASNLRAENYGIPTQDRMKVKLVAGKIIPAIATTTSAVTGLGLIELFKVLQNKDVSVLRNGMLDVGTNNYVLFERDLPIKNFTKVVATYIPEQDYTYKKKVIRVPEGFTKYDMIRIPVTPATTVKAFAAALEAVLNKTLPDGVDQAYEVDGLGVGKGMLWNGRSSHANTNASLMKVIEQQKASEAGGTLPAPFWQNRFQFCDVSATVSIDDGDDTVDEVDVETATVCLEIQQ

[3] = target: AMP-activated protein kinase, AMPK (Homo sapiens) (UniProt P54646+O43741+P54619+Q9UGJ0+Q9Y478+Q13131+Q9UGI9); assay: AMP-dependent Kinase enzyme assay. An in vitro enzyme assay that detects ADP turnover that is directly proportional to AMPK activity. This uses naive AMPK that is activated during the assay with MK-8722; type: functional; settings: 30 µM
[4] = target: Sialic acid-binding Ig-like lectin 9 (Homo sapiens) (UniProt Q9Y336); assay: Hs-Siglec9 ALPHAscreen SOP 20170721; settings: 10 µM
Chain of Sialic acid-binding Ig-like lectin 9 (Homo sapiens) (Q9Y336 whole entry): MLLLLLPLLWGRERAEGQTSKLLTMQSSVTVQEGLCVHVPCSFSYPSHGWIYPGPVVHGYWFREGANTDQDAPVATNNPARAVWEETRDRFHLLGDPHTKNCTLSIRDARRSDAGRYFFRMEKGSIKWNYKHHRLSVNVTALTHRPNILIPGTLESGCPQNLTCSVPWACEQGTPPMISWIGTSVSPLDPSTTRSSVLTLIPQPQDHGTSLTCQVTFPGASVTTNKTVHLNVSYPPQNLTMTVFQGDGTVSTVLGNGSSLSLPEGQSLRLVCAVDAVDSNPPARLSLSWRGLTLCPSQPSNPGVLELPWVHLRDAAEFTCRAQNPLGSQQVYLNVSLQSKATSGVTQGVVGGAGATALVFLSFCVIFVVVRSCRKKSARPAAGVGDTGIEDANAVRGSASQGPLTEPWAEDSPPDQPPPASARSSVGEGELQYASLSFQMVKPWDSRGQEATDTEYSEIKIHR

Trypanosoma cruzi = assay: Trypanosoma cruzi phosphomannomutase and mannose-1-phosphate guanylyltransferase assay; type: functional; settings: 10 µM
[5] = target: T2, Arginase-2, mitochondrial (Homo sapiens) (UniProt P78540); assay: in vitro enzyme assay to detect the production of urea directly proportional to the activity of Arginase II; type: functional; settings: 33.3 µM; further: in the data most compounds retested in dose-response had high values
T2 sequence (whole entry): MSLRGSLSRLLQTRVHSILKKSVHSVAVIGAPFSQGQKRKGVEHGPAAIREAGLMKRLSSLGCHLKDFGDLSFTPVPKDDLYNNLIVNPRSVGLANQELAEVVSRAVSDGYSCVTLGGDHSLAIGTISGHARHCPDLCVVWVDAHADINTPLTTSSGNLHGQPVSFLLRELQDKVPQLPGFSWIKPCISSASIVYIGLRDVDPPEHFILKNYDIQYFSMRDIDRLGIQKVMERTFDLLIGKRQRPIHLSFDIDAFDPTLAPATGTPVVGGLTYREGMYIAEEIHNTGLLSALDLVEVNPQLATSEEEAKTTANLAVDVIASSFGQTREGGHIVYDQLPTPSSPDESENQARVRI

[6] = target: T3, Proteasome subunit beta (Trypanosoma cruzi) (UniProt O96673); assay: Trypanosoma cruzi proteasome chymotrypsin-like activity (TcProtChymo) assay.; further: in the data most compounds retested in dose-response had high values; type: functional; settings: 9.37 µM
T3 sequence (whole entry): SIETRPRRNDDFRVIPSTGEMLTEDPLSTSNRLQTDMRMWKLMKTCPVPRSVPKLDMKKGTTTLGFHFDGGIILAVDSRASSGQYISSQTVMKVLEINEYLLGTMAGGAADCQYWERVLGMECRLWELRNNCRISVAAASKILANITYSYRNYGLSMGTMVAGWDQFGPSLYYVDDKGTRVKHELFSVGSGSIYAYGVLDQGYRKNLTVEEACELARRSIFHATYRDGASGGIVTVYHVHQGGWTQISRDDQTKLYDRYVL

Homo sapiens = organism: Homo sapiens; assay: To identify inhibition of the IFN signalling (Jak-Stat) pathway via expression of an eGFP reporter gene under the control of an IFN-stimulated response element (ISRE) containing MxA promoter.; type: functional; settings: 30 µM
[7] = target: T4, Tyrosyl-tRNA synthetase, putative (Trypanosoma cruzi (strain CL Brener)) (UniProt Q4DSP6); assay: Trypanosoma cruzi tyrosyl tRNA synthetase (TcYRS) _High Tyrosine SOP; type: functional; settings: 30 µM; further: in the data most compounds retested in dose-response had high values
T4 sequence (whole entry): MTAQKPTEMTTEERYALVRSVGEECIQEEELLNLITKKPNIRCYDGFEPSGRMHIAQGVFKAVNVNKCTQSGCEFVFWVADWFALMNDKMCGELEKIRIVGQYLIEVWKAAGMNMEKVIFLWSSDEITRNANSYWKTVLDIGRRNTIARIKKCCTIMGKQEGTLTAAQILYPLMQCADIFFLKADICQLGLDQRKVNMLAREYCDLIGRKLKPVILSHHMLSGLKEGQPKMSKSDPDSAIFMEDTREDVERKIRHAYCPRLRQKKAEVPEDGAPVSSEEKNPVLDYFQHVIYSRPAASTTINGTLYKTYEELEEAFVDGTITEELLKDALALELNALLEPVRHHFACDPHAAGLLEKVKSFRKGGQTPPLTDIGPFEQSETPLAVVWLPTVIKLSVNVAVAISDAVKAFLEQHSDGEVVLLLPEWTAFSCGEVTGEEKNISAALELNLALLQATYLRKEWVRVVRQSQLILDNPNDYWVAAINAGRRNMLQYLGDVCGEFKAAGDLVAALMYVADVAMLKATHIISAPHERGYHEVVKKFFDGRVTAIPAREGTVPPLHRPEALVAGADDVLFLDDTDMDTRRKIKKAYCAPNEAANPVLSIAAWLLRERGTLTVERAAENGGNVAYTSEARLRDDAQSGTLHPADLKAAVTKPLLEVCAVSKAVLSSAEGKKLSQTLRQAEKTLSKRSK

[8] = target: T4, Tyrosyl-tRNA synthetase, putative (Trypanosoma cruzi (strain CL Brener)); assay: Trypanosoma cruzi tyrosyl tRNA synthetase (TcYRS) SOP; type: functional; settings: 30 µM
[9] = target: Chromo domain-containing protein 1 (Saccharomyces cerevisiae (strain ATCC 204508 / S288c) (Baker's yeast)) (UniProt P32657); assay: ScCHD-1 Enzyme Inhibition Assay; type: functional; settings: 30 µM; further: in the data most compounds retested in dose-response had high values
Chain of Chromo domain-containing protein 1 (Saccharomyces cerevisiae (strain ATCC 204508 / S288c) (Baker's yeast)) (P32657 whole entry, the tested form may be a part): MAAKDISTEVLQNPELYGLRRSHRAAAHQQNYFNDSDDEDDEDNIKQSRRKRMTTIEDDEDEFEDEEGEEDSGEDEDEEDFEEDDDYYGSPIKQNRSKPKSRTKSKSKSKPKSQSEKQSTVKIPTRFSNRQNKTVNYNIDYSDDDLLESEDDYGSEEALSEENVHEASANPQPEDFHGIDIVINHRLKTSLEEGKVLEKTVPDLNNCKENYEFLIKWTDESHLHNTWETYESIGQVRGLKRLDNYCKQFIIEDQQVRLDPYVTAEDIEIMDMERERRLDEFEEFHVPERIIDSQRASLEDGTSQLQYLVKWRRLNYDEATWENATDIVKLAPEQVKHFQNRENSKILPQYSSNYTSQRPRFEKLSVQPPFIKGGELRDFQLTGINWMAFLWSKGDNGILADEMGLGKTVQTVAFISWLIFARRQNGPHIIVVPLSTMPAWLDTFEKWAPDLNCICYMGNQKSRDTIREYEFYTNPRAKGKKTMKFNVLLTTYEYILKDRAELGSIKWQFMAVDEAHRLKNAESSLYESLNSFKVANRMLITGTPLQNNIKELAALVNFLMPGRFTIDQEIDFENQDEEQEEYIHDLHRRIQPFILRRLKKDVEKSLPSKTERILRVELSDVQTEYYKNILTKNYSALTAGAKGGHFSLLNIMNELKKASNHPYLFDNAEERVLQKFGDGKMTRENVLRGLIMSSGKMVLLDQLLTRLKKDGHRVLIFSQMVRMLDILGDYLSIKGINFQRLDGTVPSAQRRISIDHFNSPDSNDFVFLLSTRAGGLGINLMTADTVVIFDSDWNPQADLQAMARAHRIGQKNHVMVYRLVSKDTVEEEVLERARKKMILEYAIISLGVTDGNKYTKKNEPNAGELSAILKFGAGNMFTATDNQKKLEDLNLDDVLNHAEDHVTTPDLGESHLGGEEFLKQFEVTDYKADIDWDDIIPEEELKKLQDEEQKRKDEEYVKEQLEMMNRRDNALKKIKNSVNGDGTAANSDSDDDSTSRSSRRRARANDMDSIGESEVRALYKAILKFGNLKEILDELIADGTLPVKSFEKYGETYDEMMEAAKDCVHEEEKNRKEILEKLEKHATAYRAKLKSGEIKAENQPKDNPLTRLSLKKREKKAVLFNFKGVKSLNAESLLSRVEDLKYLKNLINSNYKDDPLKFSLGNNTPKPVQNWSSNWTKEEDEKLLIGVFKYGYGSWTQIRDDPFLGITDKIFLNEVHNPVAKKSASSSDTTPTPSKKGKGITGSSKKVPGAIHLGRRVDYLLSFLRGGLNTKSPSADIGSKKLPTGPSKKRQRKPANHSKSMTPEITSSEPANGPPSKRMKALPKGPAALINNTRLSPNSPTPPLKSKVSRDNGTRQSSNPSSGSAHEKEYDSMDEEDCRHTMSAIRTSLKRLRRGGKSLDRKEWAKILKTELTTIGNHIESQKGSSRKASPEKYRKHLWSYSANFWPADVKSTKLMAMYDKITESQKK

Chain of Protein translocase subunit SecA (Escherichia coli (strain K12)) (P10408 whole entry): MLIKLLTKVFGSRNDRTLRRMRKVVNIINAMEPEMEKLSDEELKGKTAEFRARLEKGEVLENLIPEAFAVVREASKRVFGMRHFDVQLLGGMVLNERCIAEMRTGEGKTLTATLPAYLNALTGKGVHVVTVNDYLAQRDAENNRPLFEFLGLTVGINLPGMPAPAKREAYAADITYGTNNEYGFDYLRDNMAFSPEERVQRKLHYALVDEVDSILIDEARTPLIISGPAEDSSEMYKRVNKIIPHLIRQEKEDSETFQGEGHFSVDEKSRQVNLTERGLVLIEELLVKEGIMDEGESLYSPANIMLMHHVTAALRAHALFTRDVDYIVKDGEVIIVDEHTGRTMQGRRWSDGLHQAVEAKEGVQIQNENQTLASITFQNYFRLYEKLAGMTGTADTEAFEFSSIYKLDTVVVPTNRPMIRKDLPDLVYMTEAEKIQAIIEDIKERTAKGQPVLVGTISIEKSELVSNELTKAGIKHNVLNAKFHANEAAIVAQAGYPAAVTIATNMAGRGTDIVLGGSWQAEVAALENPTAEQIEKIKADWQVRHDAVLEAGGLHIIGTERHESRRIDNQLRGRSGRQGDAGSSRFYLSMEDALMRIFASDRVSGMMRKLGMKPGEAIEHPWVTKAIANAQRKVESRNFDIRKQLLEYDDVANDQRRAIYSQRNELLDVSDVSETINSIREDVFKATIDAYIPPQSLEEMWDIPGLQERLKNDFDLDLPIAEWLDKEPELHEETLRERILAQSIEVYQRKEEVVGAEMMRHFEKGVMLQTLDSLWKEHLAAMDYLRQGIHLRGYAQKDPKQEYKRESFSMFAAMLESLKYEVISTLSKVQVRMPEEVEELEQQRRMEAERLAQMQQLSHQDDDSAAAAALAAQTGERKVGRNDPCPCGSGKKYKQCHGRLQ

Structure (SMILES) | Percent Effect [1] | Percent Effect [2] | Percent Effect [3] | Percent Effect [4] | Percent Effect (Trypanosoma cruzi) | Percent Effect [5] | Percent Effect [6] | Percent Effect (Homo sapiens) | Percent Effect [7] | Percent Effect [8] | Percent Effect [9]
Cn1cnnc1CNC(=O)Nc1cc(C(F)(F)F)c[nH]c1=O | -4.28% | 7.89% | -0.726% | 8.28% | 1.5% | -0.383% | 3.84% | 2.52% | 2.45% | 7.32% | -7.82%
Cc1ncc(CNC(=O)N(C)C2CCN(c3ccccc3)C2=O)s1 (configuration not stated) | -4.68% | 5.26% | 1.78% | -2.39% | -4.51% | 3.45% | 4.51% | 15.1% | 2.45% | 0% | -3.16%
Cc1nc(N2CCN(C(=O)C(C)(C)C)CC2)cc(-n2cnc(C)c2C)n1 | -3.24% | 10.4% | 2.15% | 6.33% | 6.2% | -44.1% | 22.3% | 4.66% | 3.23% | 8.64% | -4.66%
Cc1nc(NC(=O)CNC(=O)c2c(F)cccc2Cl)n[nH]1 | -5.26% | 13.2% | 2.15% | 2.44% | 3.21% | -3.55% | 9.11% | 3.8% | 1.06% | 7.79% | -1.65%
Cn1cc(CN2CC[C@H](O)[C@@H]2Cc2ccncc2)cn1 | -8.41% | 5.41% | -33.1% | -9.45% | -0.293% | -0.955% | 1.66% | 26.4% | -1.08% | -2.56% | 3.16%
Cc1cccc(CNCc2c(C)nn(C)c2N2CCOCC2)n1 | 0.786% | 8.22% | 4.7% | 2.65% | 5.09% | 13.2% | 19.3% | -6.96% | 8.6% | 15% | -6.04%
CC(C)c1noc(CN2CCN(C(=O)c3ccccc3F)CC2)n1 | -4.33% | 13.5% | -4.45% | 3.5% | -2.32% | -3.88% | 6.82% | 23.6% | 7.92% | 18.3% | 0.419%
COc1cccc(-c2nccnc2C2CCN(C(C)=O)CC2)c1 | -1.31% | 9.46% | 8.79% | -0.0533% | -0.593% | 1.16% | 15.1% | -0.133% | 3.23% | 14.3% | -14.9%
CCCNC(=O)Nc1cc2c(cc1SC)OCCO2 | -5.72% | 13.5% | -3.48% | 12.2% | 2.93% | 11.2% | 10.7% | -1.29% | 8.91% | 8.54% | -6.19%
CN1N=C(C(=O)N(Cc2ccco2)C2CC2)CCC1=O | -3.94% | 0% | 7.53% | 0.679% | 1.46% | -1.18% | 9.49% | 4.75% | 4.25% | 5.2% | 8.43%
CCN1CCN(Cc2ccnc(-c3cccnc3)n2)CC1 | -8.52% | 20.3% | 0.102% | 1.94% | -0.79% | -1.62% | 15.3% | -6.28% | 4.3% | 16.9% | -29.4%
O=C(Nc1ccc(N2CCCC2)nc1)N1CCc2sccc2C1 | -5.59% | 2.7% | 0.616% | 0.939% | -8.59% | -0.833% | 22.1% | 7.44% | 13.9% | 13.4% | 1.64%
CCc1cnc(N)nc1NCCN1CCCCC1 | -4.23% | 13% | 1.45% | 11.9% | 6.59% | 2.76% | 7.16% | 4.63% | 7.53% | 16.1% | -7.73%
O=C(c1cscn1)N1C[C@H]2CCCC(OCc3cccnc3)[C@H]2C1 (some centres not stated) | -5.26% | 5.33% | -2.55% | 2.64% | -0.193% | -37.5% | 9.06% | -6.53% | 1.04% | 12.5% | -5%
COCC1COCCC12CCN(C(=O)CCOc1ccccc1)CC2 (configuration not stated) | -3.35% | 2.7% | 0.684% | -3.94% | 8.2% | -2.5% | 6% | -0.428% | 8.91% | 6.1% | 1.14%
CC(C)(C)c1noc(CN2CCCN(Cc3cccs3)CC2)n1 | -4.7% | 10.4% | 2.92% | -6.09% | -3.75% | 0.356% | 1.69% | 30% | 6.8% | 12.2% | -5.35%
O=C(O)[C@]12CCCN(Cc3ccncc3)[C@@H]1CCN(c1cnccn1)C2 | -3.31% | 2.67% | -1.2% | -3.96% | -6.91% | -0.521% | 21.6% | 22% | -0.546% | 1.24% | -6.37%
CCc1[nH]ncc1C(=O)N1CCCN(Cc2cnn(C(C)C)c2)CC1 | -1.61% | 29.7% | -18.5% | -5.54% | 4.62% | -18% | 18.7% | 24.4% | 3.45% | 13.6% | -9.88%
CC(C)c1cc(NCC(O)c2ccc(F)cc2)n2nccc2n1 (configuration not stated) | -2.04% | 2.7% | 10.8% | 1.77% | 1.35% | -4.29% | 3.97% | 38.1% | 2.65% | 7.32% | 4.86%
COc1ccc(NC(C)=O)c(N2CCN(C(C)=O)CC2)n1 | -3.73% | -2.7% | -14.1% | -3.66% | -3.32% | 0% | 7.35% | -1.36% | 7.92% | 8.54% | 15.3%
Cc1nccn1-c1cc(CNC(=O)CCC2CCCO2)ccn1 (configuration not stated) | -0.34% | 26.3% | 1.23% | -7.85% | 3.08% | 1.8% | 18.9% | 3.69% | 8.37% | 28.4% | -9.77%
COc1ccc2c(c1)CN(Cc1nc3ccsc3c(=O)[nH]1)CC2 | -2.79% | -5.06% | -0.628% | 14.2% | -1.79% | 1.9% | 2.05% | 24.5% | 3.45% | 1.27% | 21.3%
